Measurements as given in PubChem BioAssay (NCI).
Values joined by “and” are separate entries in the source; they are usually repeats but may differ in a detail not shown here. Identical values can stand only once. Compounds without any hit were thinned out: in the full panel of roughly 83,000, 20% have a hit.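 For each line, cells grew in 96-well plates with the test compound present at a single concentration for 48 hours.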 A number with no mark means an inactive call. Active and inactive are the calls of the source. Rule for the calls: active = growth percent below 10; inactive = the rest.

System: MDA-MB-468 breast
Assay: NCI-60 one-dose screen, 48 h (100 = growth as untreated, 0 = no growth, -100 = all killed)
Conditions: 10 µM unless noted

Compound	growth
NC[C@@H]1O[C@H](O[C@@H]2[C@@H](CO)OC(O[C@@H]3[C@@H](O)[C@H](N)C[C@H](N)[C@H]3OC3O[C@H](CN)[C@@H](O)[C@H](O)[C@H]3N)[C@@H]2O)[C@H](N)[C@@H](O)[C@@H]1O (some centres not stated)	110%
O=C1C(=O)c2cccnc2-c2ncccc21	-91% (active)
Cc1c(C(N)=O)sc2c1c(=O)n(Cc1ccccc1)c1nnc(-c3ccc(Br)cc3)n21	29.8%
O=C1NCC(=O)N(Cc2ccco2)[C@H]1Cc1ccccc1	114%
N=C1N=C(N)CS1	103%
COc1cc2nc(-c3ccc(-c4nn[nH]n4)cc3)[nH]c(=O)c2cc1OC	104%
O=C(O)c1ccc(OCc2ccccc2)cc1	104%
O=C1CCCC1[n+]1ccccc1 (configuration not stated)	120%
COc1cccc(-c2nc(SCC(=O)Nc3ccc(C(=O)/C=C/c4ccc(OC)c(OC)c4)cc3)[nH]c(=O)c2C#N)c1	65.7%
CCC(C)(C)c1ccc(Nc2ccc(Nc3ccc(C(C)(C)CC)cc3)cc2)cc1	101%
Cc1ccc(N2C(=O)c3cccc4c(N)c(S(=O)(=O)O)cc(c34)C2=O)cc1	113%
COc1ccc2c(c1)C(C)Cc1c(ncnc1-n1cnc3cc(C)ccc31)N2C (configuration not stated)	7.23% (active)
COC(=O)C1(O)NC(=C(C#N)C#N)C(C#N)=C1C(=O)c1ccc(OC)c(OC)c1 (configuration not stated)	110%
O=C(O)c1ccc(-n2cc(CNc3ccc(F)cc3)c(-c3ccc(C(F)(F)F)cc3)n2)cc1	83.2%
COc1ccc(C(c2cc(OC)c(OC)c(OC)c2)N2CCCC2)cc1 (configuration not stated)	54.8%
O=C([C@H]1C[C@H]1c1ccc(S(F)(F)(F)(F)F)cc1)N1CCN(c2cc(Cl)ccc2C(F)(F)F)CC1	58.9%
CN1CCC(CNc2ccc3ncc(-c4cccc(OC(F)(F)F)c4)n3n2)CC1	-84.8% (active)
OC1CSSC1Cn1cnc2c(Nc3ccc(F)c(Cl)c3)ncnc21 (configuration not stated)	2.83% (active)
O=C(CSc1nnc(-c2cccnc2SCc2ccccc2)o1)Nc1nc(Cl)cc(Cl)n1	98.8%

Compound	growth
CC(=O)O[C@H]1CC[C@]2(C)[C@H]3CC=C4[C@@H]5CC(C)(C)CC[C@]5(C(=O)OCC(COC(=O)C(Cl)Cl)(COC(=O)C(Cl)Cl)NC(=O)C(Cl)Cl)CC[C@@]4(C)[C@]3(C)CC[C@H]2C1(C)C	58.7%
O=c1sc2ncnc3ncn1c32	8.83% (active)
CNC(=O)c1cc(Oc2ccc3nc(Nc4ccc(Cl)c(C(F)(F)F)c4)ccc3c2)ccn1	45.3%
O=C(Nc1ccccc1)c1cc2ccccc2s1	89.1%
Cc1ccc(C2CCCCC2)cc1Br	97%
CC1(C)Nc2cccc3c(N=Nc4ccc(N=Nc5ccccc5)c5ccccc45)ccc(c23)N1	95.9%
O=S(=O)(NCCCNc1nccc(-c2c(-c3cccc(O)c3)nc3occn23)n1)c1ccc(Br)cc1	96.3%
COc1ccc(-c2cc(-c3cccnc3)nc3sc4c(N)c(C(C)=O)c(-c5ccccc5)nc4c23)cc1OC	76.3%
O=C(O)c1cn(C2CC2)c2cc(N3CCN(C(=O)N4CCOCC4)CC3)c(F)cc2c1=O	103%
Cc1nnc(NS(=O)(=O)c2ccc(N=Nc3ccc(N)nc3N)cc2)s1	120% and 132%
CC(Nc1ncnc2ccc(-c3cnc4cnccn34)cc12)c1ccccc1 (configuration not stated)	-21% (active)
COc1cc(NCC(C)(O)CN(CC(C)C)CC(C)C)c2nc(C)ccc2c1 (configuration not stated)	-11.4% (active)
CCCCNc1nc(NN2C(=O)c3cccc4cccc(c34)C2=O)nc(-n2cnc3ccccc32)n1	92.7%
Cc1cc(C(=C2C=CC(=Nc3ccccc3)C=C2)c2ccc(Nc3ccccc3)cc2)ccc1N	-84.2% (active)
CCCCNC(=O)Oc1ccc(/C(=C(/CC)Cc2ccccc2)c2ccc(OCCN3CCCCCC3)cc2)cc1	6.65% (active)
S=c1[nH]nc(Cn2c3ccccc3c3ccncc32)o1	115%
COc1cc(-c2nc(-c3nnc(-c4ccc(F)c(Cl)c4)o3)c3ccccn23)cc(OC)c1OC	52.5%
COc1cc(-c2nc3ccccc3s2)ccc1NC(=O)COc1ccc(Cl)cc1	21.3%
